# From ChEMBL document CHEMBL4513149, “CO-ADD screening of MMV (CH) - MMV compounds” (2021)
# Entries with a potency or affinity are not part of this list.
# Tests used:
# Klebsiella pneumoniae = settings: Concentration 20 uM; ASSAY_TEST Inhibition of Bacterial Growth; detection method Absorption (OD600); MEDIA CAMHB; plate type 384well; NBS; CORNING #3640; time 18 hr
# Candida albicans = settings: 20 µM
# Cryptococcus neoformans = settings: Concentration 20 uM; ASSAY_TEST Inhibition of Fungal Growth; detection method Resazurin; Absorption (OD600-OD570); plate type 384well; NBS; CORNING #3640
smiles,measurement,setting,value
Cc1c[nH]c(CCNC(=O)c2cc(-c3ccc(Cl)cc3)cs2)n1,Inhibition,Klebsiella pneumoniae,19.09%
same,Inhibition,Candida albicans,2.87%
same,Inhibition,Cryptococcus neoformans,-12.96%
Cc1ccc2nc(C)c(-c3ccn(Cc4ccccc4)n3)n2c1,Inhibition,Klebsiella pneumoniae,14.88%
same,Inhibition,Candida albicans,3.75%
same,Inhibition,Cryptococcus neoformans,-8.36%
N#Cc1nc(-c2ccccc2F)oc1NCCc1ccccc1,Inhibition,Klebsiella pneumoniae,12.11%
same,Inhibition,Candida albicans,6.96%
same,Inhibition,Cryptococcus neoformans,-3.78%
CC(C)(C)c1cc(C(=O)Nc2cccnc2)cc(C(=O)Nc2cccnc2)c1,Inhibition,Klebsiella pneumoniae,16.7%
same,Inhibition,Candida albicans,3.35%
same,Inhibition,Cryptococcus neoformans,-7.29%
c1ccc2c(c1)CN(CC1CC1)CC1(CCN(Cc3c[nH]c4cnccc34)CC1)O2,Inhibition,Klebsiella pneumoniae,8.97%
same,Inhibition,Candida albicans,4.16%
same,Inhibition,Cryptococcus neoformans,-4.09%
CC(=O)Nc1ccc(-c2noc(CC3CCCN(Cc4cccc(F)c4C)C3)n2)cc1 (centres undefined),Inhibition,Klebsiella pneumoniae,14.96%
same,Inhibition,Candida albicans,3.14%
same,Inhibition,Cryptococcus neoformans,-9.66%
Nc1ncc(-c2cn[nH]c2)cc1-c1nc2cc(Cl)cnc2[nH]1,Inhibition,Klebsiella pneumoniae,5.89%
same,Inhibition,Candida albicans,4.36%
same,Inhibition,Cryptococcus neoformans,-3.87%
CCC(NC(=O)c1ccccc1NC(=O)c1ccc(C)cc1)C(=O)OC (centres undefined),Inhibition,Klebsiella pneumoniae,8.73%
same,Inhibition,Candida albicans,4.2%
same,Inhibition,Cryptococcus neoformans,-3.77%
CC1CCCN(C(=O)C(C)Nc2cc(Cl)ccc2N2CCOCC2)C1 (centres undefined),Inhibition,Klebsiella pneumoniae,10.27%
same,Inhibition,Candida albicans,5.64%
same,Inhibition,Cryptococcus neoformans,-4.76%
COc1ccccc1CNC(=O)c1cc(C2CC2)nc2c1cnn2C(C)C,Inhibition,Klebsiella pneumoniae,8.65%
same,Inhibition,Candida albicans,6.8%
same,Inhibition,Cryptococcus neoformans,-9.25%
CC1CC1C(=O)NC1CCN(CC2(c3ccccc3)CCCCC2)CC1 (centres undefined),Inhibition,Klebsiella pneumoniae,16.4%
same,Inhibition,Candida albicans,3.19%
same,Inhibition,Cryptococcus neoformans,-6.72%
CCC(C)NC(=O)c1ccc(NC(=O)C2(c3ccccc3)CCCC2)cc1 (centres undefined),Inhibition,Klebsiella pneumoniae,1.96%
same,Inhibition,Candida albicans,3.52%
same,Inhibition,Cryptococcus neoformans,9.11%
Cc1cc(Nc2ccc(C(F)(F)F)cc2)n2ccnc2n1,Inhibition,Klebsiella pneumoniae,6.21%
same,Inhibition,Candida albicans,3.67%
same,Inhibition,Cryptococcus neoformans,2.17%
CS(=O)(=O)N1CCC(Cn2nc(Cc3cccc4ccccc34)c3c(N)ncnc32)CC1,Inhibition,Klebsiella pneumoniae,11.77%
same,Inhibition,Candida albicans,2.39%
same,Inhibition,Cryptococcus neoformans,-6.98%
O=C(NCCc1ccn(-c2ccccc2)n1)C1CCCCC1,Inhibition,Klebsiella pneumoniae,6.33%
same,Inhibition,Candida albicans,3.92%
same,Inhibition,Cryptococcus neoformans,-9.22%
O=C(Nc1nc(-c2ccccn2)cs1)C1CC1c1ccccc1F (centres undefined),Inhibition,Klebsiella pneumoniae,21.19%
same,Inhibition,Candida albicans,5.33%
same,Inhibition,Cryptococcus neoformans,-9.59%
CCn1ncc2c(NC3CCOCC3)c(CNC(=O)c3ccnn3C)c(C)nc21,Inhibition,Klebsiella pneumoniae,-4.12%
same,Inhibition,Candida albicans,0.07%
same,Inhibition,Cryptococcus neoformans,-8.07%
COc1cc(OC)cc(C(=O)NCC2Cc3cc(Cl)cc(-c4ccncc4)c3O2)c1 (centres undefined),Inhibition,Klebsiella pneumoniae,8.14%
same,Inhibition,Candida albicans,4.34%
same,Inhibition,Cryptococcus neoformans,-5.78%
CC1(C)Cc2c(c(N3CCOCC3)nc3snc(Br)c23)CO1,Inhibition,Klebsiella pneumoniae,3.58%
same,Inhibition,Candida albicans,13.1%
same,Inhibition,Cryptococcus neoformans,-2.44%
CCOc1ccc2cc(-c3nn(CC4CCN(C)CC4)c4ncnc(N)c34)ccc2c1.Cl,Inhibition,Klebsiella pneumoniae,14.21%
same,Inhibition,Candida albicans,4.38%
same,Inhibition,Cryptococcus neoformans,-9.79%
O=C(Nc1nnc(S)s1)c1cc(Br)ccc1Cl,Inhibition,Klebsiella pneumoniae,6.18%
same,Inhibition,Candida albicans,4.73%
same,Inhibition,Cryptococcus neoformans,-3.6%
Nc1ncnc2[nH]nc(Cc3cccc4ccccc34)c12,Inhibition,Klebsiella pneumoniae,12.26%
same,Inhibition,Candida albicans,3.76%
same,Inhibition,Cryptococcus neoformans,-8.72%
O=C(Nc1ccc(F)c(-c2nc3cc(-c4ccccc4)cnc3[nH]2)c1)N1CCCC1,Inhibition,Klebsiella pneumoniae,7.38%
same,Inhibition,Candida albicans,49.9%
same,Inhibition,Cryptococcus neoformans,-3.95%
O=C(OCc1ccccc1)N1CCC(c2cc(-c3ccncc3)c(-c3ccc(F)cc3)[nH]2)CC1,Inhibition,Klebsiella pneumoniae,6.24%
same,Inhibition,Candida albicans,3.85%
same,Inhibition,Cryptococcus neoformans,-11.48%
FC(F)(F)c1cccc(-c2nc3c(NCc4ccncc4)nccc3[nH]2)c1,Inhibition,Klebsiella pneumoniae,6.33%
same,Inhibition,Candida albicans,3.63%
same,Inhibition,Cryptococcus neoformans,5.66%
Nc1ccc(C(=O)Nc2ccc(-c3nc4ccccc4o3)cc2)cc1,Inhibition,Klebsiella pneumoniae,7.66%
same,Inhibition,Candida albicans,15.1%
same,Inhibition,Cryptococcus neoformans,-12.24%
Clc1ccc(CCNc2cc(-c3ccccc3)nc3ncnn23)cc1,Inhibition,Klebsiella pneumoniae,8.91%
same,Inhibition,Candida albicans,16.3%
same,Inhibition,Cryptococcus neoformans,-16.06%
CC(C)c1ncc(-c2ccncc2)c([C@H]2CC[C@H](CNC(=O)c3cccnc3)CC2)n1,Inhibition,Klebsiella pneumoniae,18.24%
same,Inhibition,Candida albicans,1.5%
same,Inhibition,Cryptococcus neoformans,-3.68%
NS(=O)(=O)c1cccc(-c2ccc3ncc(N4CCOCC4)nc3c2)c1,Inhibition,Klebsiella pneumoniae,17.56%
same,Inhibition,Candida albicans,4.12%
same,Inhibition,Cryptococcus neoformans,-9.08%
O=C(C1CCN(c2nnc(-n3cccc3)s2)CC1)N1CCC(Cc2ccccc2)CC1,Inhibition,Klebsiella pneumoniae,11.79%
same,Inhibition,Candida albicans,4.63%
same,Inhibition,Cryptococcus neoformans,-9.35%
CCOC(=O)c1c(NC(=O)c2c(F)c(F)c(F)c(F)c2F)sc(C(N)=O)c1C,Inhibition,Klebsiella pneumoniae,11.9%
same,Inhibition,Candida albicans,5.2%
same,Inhibition,Cryptococcus neoformans,-6.59%
COc1ccc2nc(C)cc(OCC(=O)NCc3ccccc3)c2c1,Inhibition,Klebsiella pneumoniae,19.56%
same,Inhibition,Candida albicans,2.81%
same,Inhibition,Cryptococcus neoformans,-4.71%
c1ccc(-c2cc(N3CCCCC3)c3ccccc3n2)nc1,Inhibition,Klebsiella pneumoniae,14.97%
same,Inhibition,Candida albicans,-0.2%
same,Inhibition,Cryptococcus neoformans,-6.72%
O=C(C1CCCCC1)N1CC(=O)N2CCc3ccccc3C2C1 (centres undefined) [PRAZIQUANTEL],Inhibition,Klebsiella pneumoniae,12.46%
same,Inhibition,Candida albicans,4.53%
same,Inhibition,Cryptococcus neoformans,-6.4%
CC1=Nc2ccc(Cl)cc2C(O)(c2ccc(C)cc2)N1CCN1CCCCC1 (centres undefined),Inhibition,Klebsiella pneumoniae,18.59%
same,Inhibition,Candida albicans,3.13%
same,Inhibition,Cryptococcus neoformans,-4.53%
Cc1nn2c(O)c3c(nc2c1-c1ccc(F)cc1)CCCC3,Inhibition,Klebsiella pneumoniae,11.6%
same,Inhibition,Candida albicans,3.69%
same,Inhibition,Cryptococcus neoformans,-6.74%
O=C(Nc1cnc2ccccc2c1)c1cccc(-n2cnnn2)c1,Inhibition,Klebsiella pneumoniae,8.59%
same,Inhibition,Candida albicans,4.47%
same,Inhibition,Cryptococcus neoformans,-9.7%
NCCC(O)C(=O)N[C@@H]1C[C@H](N)[C@@H](OC2O[C@H](CN)[C@@H](O)[C@H](O)[C@H]2O)[C@H](O)C1OC1O[C@H](CO)[C@@H](O)[C@H](N)[C@H]1O.O=S(=O)(O)O.O=S(=O)(O)O (some centres undefined),Inhibition,Klebsiella pneumoniae,11.78%
same,Inhibition,Candida albicans,2.46%
same,Inhibition,Cryptococcus neoformans,-2.57%
Cc1ccc(-c2cc(C(=O)Nc3cccnc3)c3cc(Br)ccc3n2)cc1,Inhibition,Klebsiella pneumoniae,15.62%
same,Inhibition,Candida albicans,4.34%
same,Inhibition,Cryptococcus neoformans,-8.45%
FC(F)(F)c1ccc(N(c2cccnc2)C2CCN(c3ccc(C(F)(F)F)cn3)CC2)cc1,Inhibition,Klebsiella pneumoniae,14.96%
same,Inhibition,Candida albicans,2.59%
same,Inhibition,Cryptococcus neoformans,-3.19%
COCC(C)NC(=O)CSc1ncnc2sc(-c3ccccc3)cc12 (centres undefined),Inhibition,Klebsiella pneumoniae,18.05%
same,Inhibition,Candida albicans,9.04%
same,Inhibition,Cryptococcus neoformans,0.58%
CC(C)(CN)c1nc(-c2ccc(Cl)c(O)c2)c(-c2ccnc(N)n2)[nH]1.O=C(O)C(F)(F)F.O=C(O)C(F)(F)F,Inhibition,Klebsiella pneumoniae,15.34%
same,Inhibition,Candida albicans,2.09%
same,Inhibition,Cryptococcus neoformans,-6.49%
CCCCS(=O)(=O)Nc1ccc2cnn(C)c2c1,Inhibition,Klebsiella pneumoniae,10.18%
same,Inhibition,Candida albicans,2.57%
same,Inhibition,Cryptococcus neoformans,-4.93%
CC(C)C(C(=O)Nc1ccc(S(=O)(=O)N(C)C)cc1)c1ccc(Cl)cc1 (centres undefined),Inhibition,Klebsiella pneumoniae,-12.7%
same,Inhibition,Candida albicans,4.83%
same,Inhibition,Cryptococcus neoformans,-3.24%
O=C(N[C@H](Cc1ccccc1)C(=O)Nc1ccccc1N1CCOCC1)c1cccs1,Inhibition,Klebsiella pneumoniae,11.64%
same,Inhibition,Candida albicans,3.1%
same,Inhibition,Cryptococcus neoformans,-4.85%
CNC(=O)c1cc(S(=O)(=O)N2CCN(c3ccccn3)CC2)cs1,Inhibition,Klebsiella pneumoniae,10.77%
same,Inhibition,Candida albicans,2.91%
same,Inhibition,Cryptococcus neoformans,-8.81%
O=C(CN1CCOCC1)Nc1ccc2ncnc(Nc3ccc(OCc4cccc(F)c4)c(Cl)c3)c2c1,Inhibition,Klebsiella pneumoniae,11.31%
same,Inhibition,Candida albicans,5.94%
same,Inhibition,Cryptococcus neoformans,-1.06%
Nc1ncc(-c2ccc(C(F)(F)F)nc2)cc1-c1ccc(C(F)(F)F)nc1,Inhibition,Klebsiella pneumoniae,-7.95%
same,Inhibition,Candida albicans,5.26%
same,Inhibition,Cryptococcus neoformans,-5.78%
Cc1nc2ccccn2c1C(=O)NCc1ccc(Cl)cc1,Inhibition,Klebsiella pneumoniae,17.8%
same,Inhibition,Candida albicans,2.86%
same,Inhibition,Cryptococcus neoformans,-5.69%
O=C(NCCN1CCCC1)c1cc(NCCN2CCOCC2)nc2ccc(Cl)cc12,Inhibition,Klebsiella pneumoniae,16.49%
same,Inhibition,Candida albicans,2.97%
same,Inhibition,Cryptococcus neoformans,-7.83%
C[C@H](C(N)=O)N1CCCC[C@@H]1c1ccc(OCc2cccc(F)c2)cc1,Inhibition,Klebsiella pneumoniae,9.46%
same,Inhibition,Candida albicans,2.97%
same,Inhibition,Cryptococcus neoformans,-6.98%
COc1ccc(Cn2cnc3c(-c4ccco4)nc(Cl)nc32)cc1,Inhibition,Klebsiella pneumoniae,18.21%
same,Inhibition,Candida albicans,6.94%
same,Inhibition,Cryptococcus neoformans,-6.4%
O=C(Nc1ccnc(-c2cccnc2)n1)c1cc(C(F)(F)F)cc(C(F)(F)F)c1,Inhibition,Klebsiella pneumoniae,14.57%
same,Inhibition,Candida albicans,1.91%
same,Inhibition,Cryptococcus neoformans,-5.46%
CCCNC(=O)N1CCC2(CC1)CC(=O)c1cc(C)ccc1O2,Inhibition,Klebsiella pneumoniae,17.38%
same,Inhibition,Candida albicans,2.86%
same,Inhibition,Cryptococcus neoformans,-8.06%
CC(=O)O.CC(=O)O.Nc1ncnc2c1ncn2[C@@H]1O[C@H](COS(=O)(=O)NC(=O)c2ccccc2O)[C@@H](O)[C@H]1O,Inhibition,Klebsiella pneumoniae,14.67%
same,Inhibition,Candida albicans,1.66%
same,Inhibition,Cryptococcus neoformans,-8.69%
Cc1ccc(NC(=O)CC2COc3ccccc3O2)cc1Cl (centres undefined),Inhibition,Klebsiella pneumoniae,11.14%
same,Inhibition,Candida albicans,2.65%
same,Inhibition,Cryptococcus neoformans,-13.17%
Cc1cc(C(=O)Nc2cnn(Cc3ccc(Cl)cc3Cl)c2)no1,Inhibition,Klebsiella pneumoniae,-11.81%
same,Inhibition,Candida albicans,11.5%
same,Inhibition,Cryptococcus neoformans,-4.75%
Clc1ccc(Cl)c(CO[C@H]2CCCC[C@@H]2n2ccnc2)c1,Inhibition,Klebsiella pneumoniae,15.52%
same,Inhibition,Candida albicans,2.99%
same,Inhibition,Cryptococcus neoformans,2.84%
